Results published in PubChem BioAssay.

Assays:
[1] = target: Tumor necrosis factor receptor superfamily member 10B (Homo sapiens) (UniProt O14763); test: viability loss of caspase-8 NB7 cells with TRAIL – with/without TRAIL, luminescence panel, confirmation (AID 651596); conditions: NB7 neuroblastoma + caspase-8, TRAIL sensitization, NB7 Caspase-8, with TRAIL, mean of runs, at 10 µM, stronger effect = higher value
[2] = as above; conditions: NB7 neuroblastoma + caspase-8, without TRAIL, NB7 Caspase-8, without TRAIL, mean of runs, at 10 µM

Tumor necrosis factor receptor superfamily member 10B (Homo sapiens), sequence (O14763 whole entry, looked up): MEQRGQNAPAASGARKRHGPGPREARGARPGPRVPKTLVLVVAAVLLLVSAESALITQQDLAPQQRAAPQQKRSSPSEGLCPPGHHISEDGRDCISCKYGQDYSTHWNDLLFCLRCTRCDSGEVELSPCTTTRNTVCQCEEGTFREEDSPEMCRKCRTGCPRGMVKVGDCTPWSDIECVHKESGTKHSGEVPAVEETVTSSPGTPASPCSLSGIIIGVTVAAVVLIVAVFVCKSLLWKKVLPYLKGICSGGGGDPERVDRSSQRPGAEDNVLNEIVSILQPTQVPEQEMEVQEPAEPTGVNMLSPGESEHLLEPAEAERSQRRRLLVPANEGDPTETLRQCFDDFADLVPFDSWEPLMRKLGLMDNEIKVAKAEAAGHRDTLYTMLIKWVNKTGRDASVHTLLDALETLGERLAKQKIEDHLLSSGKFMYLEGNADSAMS

Row | SMILES | activity [1] [%] | activity [2] [%]
1 | COc1ccc(/C(N)=N/OC(=O)c2ccc3ccccc3c2)cc1OC | 99 | 98
2 | CCCn1c(Nc2nc3ccccc3n2C)nc2ccccc21 | 38.1 | 50.4
3 | CN(C)CCCN(C(=O)c1cc2cc([N+](=O)[O-])ccc2s1)c1nc2cc3c(cc2s1)OCCO3 | 92.2 | 83
4 | Cc1ccc(C(=O)Nc2ccc3nccnc3c2)cc1 | 77.5 | 74.8
5 | Cc1cccc(NC(=S)NC(=O)c2ccc(-c3ccccc3)cc2)n1 | 55.5 | 55.3
6 | O=C(C[C@H]1C[C@H](C(=O)N2CCCCC2)[C@@]2(CCc3ccccc3)c3[nH]c4ccc(Cl)cc4c3CCN2C1=O)NCCC1=CCCCC1 | 46.3 | 86.7
7 | COc1cc2c(cc1OC)C(c1cc(Br)ccc1F)N(C(=O)CCl)CC2 (centres undefined) | 98.6 | 98.7
8 | CCn1cc(/C=C/C(=O)c2ccc(O)cc2)c(C)n1 | 63.8 | 57.5
9 | CCCc1cc(=O)[nH]c(SCC(=O)c2c(N)n(C3CC3)c(=O)[nH]c2=O)n1 | 80.3 | 88.8
10 | COCCn1c(C)cc(C(=O)COC(=O)c2n[nH]c3ccccc23)c1C | 88.7 | 86.9
11 | Cc1nn(-c2ccccc2)c(Cl)c1/C=N/NC(=O)c1ccn[nH]1 | 79.8 | 71.3
12 | OCC1OC(n2cnc3c(=S)nc[nH]c32)CC1O (centres undefined) | 31.4 | 35.7
13 | O=C1C(=Cc2ccccc2Cl)CCc2ccccc21 | 62.3 | 51.9
14 | CCOc1ccc(C(=O)Nc2nnc(NC(=S)Nc3ccccc3)s2)cc1 | 59.8 | 61.6
15 | C[C@@H](CO)NC(=O)c1ccc2c3n(nc2c1)-c1ccccc1CO3 | 91.5 | 91.8
16 | Fc1cccc2sc(Nc3nnc(-c4ccccc4)o3)nc12 | 71 | 73
17 | CNC(=S)N1N=C(c2ccccc2)CC1c1ccc(Br)cc1 (centres undefined) | -12.4 | -42.7
18 | CCOC(=O)c1cccc(NC(=O)/C=C/c2ccc3c(c2)OCO3)c1 | 78.9 | 78.7
19 | O=C1C(=C(I)I)c2ccccc2-c2ccccc21 | 38 | 99.6
20 | COc1ccccc1C/C(N)=N/OC(=O)c1cccc([N+](=O)[O-])c1 | 89.8 | 69.6
21 | CN(C)CC(O)c1ccc(C=Cc2ccc(Cl)cc2)cc1 (centres undefined) | 98.3 | 97.2

Row | SMILES | activity [1] [%] | activity [2] [%]
22 | C#CC(=O)N(c1cccc(OC)c1)C(C(=O)NC1CCCC1)c1cccs1 (centres undefined) | 99.4 | 99.5
23 | CCCCCCCCC(c1nc2ccccc2[nH]1)N1CCN=C1c1cc2ccccc2[nH]1 (centres undefined) | 54.9 | 84.8
24 | CCCCNC(=O)c1cn(C)c2ccc(S(=O)(=O)N3CC(C)CC(C)C3)cc2c1=O (centres undefined) | 42.1 | 41.5
25 | Oc1ccc(-c2cn3cc(C(F)(F)F)ccc3n2)cc1 | 89.1 | 87.5
26 | NC(=S)NN=C1c2cc(OCCN3CCOCC3)ccc2-c2ccc(OCCN3CCOCC3)cc21 | 99 | 99.5
27 | CCOC(=O)c1cc2c(C)n(-c3ccc(C)cc3)c(C)c2ccc1=O | 74.9 | 63.9
28 | CCOc1ccc(-n2c(SCC(N)=O)nc3c([nH]c4ccccc43)c2=O)cc1 | 59.4 | 56.5
29 | COc1nn(-c2ccccc2)c(=O)c(Cl)c1Cl | 92.3 | 96.3
30 | CCOc1ccc(N=Cc2c(C)[nH]n(-c3nc4ccccc4[nH]3)c2=O)cc1 | 87.4 | 86.2
31 | Fc1cccc(C2NN=C(c3ccccc3)S2)c1 (centres undefined) | 58.6 | 58.5
32 | Nc1c(-c2ccccc2)cnn1-c1ccccc1 | 44.6 | 40.4
33 | C#Cc1ccc(NC(=O)C2(C)CCN2C(=O)c2ccccc2CCc2ccccc2)cc1 (centres undefined) | 91.2 | 95.9
34 | Nc1c(C(=O)Nc2nc3ccccc3s2)sc2nc(-c3cccs3)ccc12 | 97.8 | 98.7
35 | CCCCN(CC)S(=O)(=O)c1ccc(C(=O)N=c2sc3cc(NC(C)=O)ccc3n2C)cc1 | 20.9 | 53.8
36 | CCN1CCN(CCCNC(=O)c2ccc3c(c2)NC(=O)/C(=C\c2cccc(C)c2)S3)CC1 | 41.4 | 89.2
37 | Cc1nc(N)nc(N)c1/C=C/C(C)(C)c1ccc(Cl)cc1 | 54.5 | 61.7
38 | O=C(Nc1nc(=O)c2ccccc2s1)c1ccc(F)cc1 | 64.8 | 72.2
39 | Nc1c(C(=O)N2CCOCC2)sc2nc3c(cc12)CCCC3 | 67.5 | 63.5
40 | O=C(CSc1nnc(NC(=O)c2ccccc2)s1)NCC1CCCO1 (centres undefined) | 60.9 | 63.2
41 | Cc1ccsc1/C=N/NC(=O)c1ccc2c(c1)OCCO2 | 75.9 | 68.2
42 | COC(=O)C1=C(C(=O)OC)[C@@H]2N(Cc3ccccc3)c3ccccc3[C@@]23C[C@@H](C(=O)OC)N(C(=O)c2cccs2)C3=N1 | 17.8 | -45.8
